From PubChem BioAssay
The source made the active and inactive calls. How the calls were made is not given here.

Assay: inhibition of 3D7 malaria parasite growth – strain 3D7 (AID 2306);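 further: 0% = DMSO wells and 100% = chloroquine plus artemisinin control wells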
Conditions: P. falciparum 3D7 erythrocytic growth, LDH absorbance, 72 h; at 2 µM; active compounds read high

Growth inhibition, active:
Cc1cc(-c2cccc(CNCCc3ccc(Cl)cc3)c2)cnc1N 90%, CCCCCCN1CCN(Cc2cccc(NC(=O)c3cccc(OCC)c3)c2)CC1 85%, CCOc1ccc(Br)cc1/C=C/C(=O)Nc1ccc2c(c1)CN(C)CCC2 97%, O=C(CN1CCN(C(=O)c2ccco2)CC1)Nc1ccc(Br)cc1Cl 88%, FC(F)(F)c1ccc2nc(-c3ccc(-c4ccc(CNCC5CCCO5)cc4)cc3)[nH]c2c1 (configuration not stated) 101%, CC[C@H](NC(=O)c1ccc(NC(=O)OC(C)(C)C)cc1)C(=O)N[C@@H](CO)C(=O)NCCCCc1ccccc1 98%, Cc1cccc(C(=O)Nc2ccnc(N3CCC(N(C)Cc4cccc(O)c4)CC3)c2)c1 95%, CCCSc1nc2c(c(=O)n1CCc1ccccc1)C1(CCCC1)Cc1ccccc1-2 99%, COc1ccc2c(NN=Cc3cccnc3)ccnc2c1 97%, Cc1cc(N[C@@H](CC(C)C)C(=O)NCc2cccc(F)c2)nc(NCC2CCCCC2)n1 99%, CN1CCCN(Cc2ccc(-c3ccc(NC(=O)c4ccc(C#N)cc4)cc3)cc2)CC1 91%, O=C(N[C@@H](CC1CCCCC1)C(=O)NCCN1CCCC1)c1ccc(O)c(-c2ccc(Cl)c(Cl)c2)c1 99%, NC(N)=Nc1nc(-c2ccc(NC(=O)Nc3cccc(-c4csc(N=C(N)N)n4)c3)cc2)cs1 94%, CC(C)COc1ccc(Cl)cc1Cc1ccc(-c2nc3c(cnc4ccccc43)[nH]2)o1 87%, CC1(C)N=C(N)N=C(N)N1OCc1cc(Cl)c(Cl)cc1CON1C(N)=NC(N)=NC1(C)C 98%, CN(C)CCNCc1cccc(-c2cccc(-c3nc4ccccc4[nH]3)c2)c1 101%, CCn1ccc2c(N3CCCS3(=O)=O)cc(C(=O)N[C@@H](Cc3ccccc3)[C@H](O)CNC3CCCCC3)cc21 97%, CCCCCCN1CCN(Cc2cccc(NC(=O)c3cc4ccccc4s3)c2)CC1 93%, N#Cc1ccc2c(c1)CCN(CCC1CCC(NC(=O)c3cc4cccc([N+](=O)[O-])c4[nH]3)CC1)C2 (configuration not stated) 100%, O=C(Cn1c(CCc2cccc(F)c2F)cc(=O)c2cccnc21)N(CCCn1ccnc1)Cc1ccc(-c2ccc(C(F)(F)F)cc2)cc1 96%, O=C(Nc1cccc(OCCN2CCCC2)c1)Nc1ccc(Cl)c(Cl)c1 98%, Cc1ccc(Nc2nc(C)cc(Nc3cccc(NS(C)(=O)=O)c3)n2)cc1 96%, Cc1cccc2c3c([nH]c12)C1(CCN(Cc2ccccc2)CC1)NC(C(=O)NCc1ccccc1)C3 (configuration not stated) 81%, OCCn1c(CNCCCNc2nc3ccccc3[nH]2)cc2c(Cl)cc(Cl)cc21 95%, CCOc1ccc2c(NN=Cc3cccc([N+](=O)[O-])c3)cc(C)nc2c1 100%, CCN(CC)CCN(CCCc1ccc(-c2ccc(C(F)(F)F)cc2)cc1)C(=O)Cn1c(CCc2cccc(F)c2F)nc(=O)c2c1CCC2 92%, Cc1cc(C(=O)Nc2nc(-c3ccccn3)nc3ccsc23)no1 98%, CCCN(CCC)CCCNc1ccc(C(=O)Nc2ccc(C)c(F)c2)cc1[N+](=O)[O-] 100%, CCN(CC)CCN(Cc1ccc(-c2ccc(C(F)(F)F)cc2)cc1)C(=O)Cn1cc(CCCc2cccc(F)c2F)c(=O)c2ccccc21 89%, O=C(Cc1ccc(NC(=O)c2ccc(O)c(-c3ccc(Cl)c(Cl)c3)c2)cc1)NCCc1ccc(Cl)c(Cl)c1 99%, C=CCO[C@@H]1O[C@H](COC(c2ccccc2)(c2ccccc2)c2ccccc2)[C@@H](OC(C)=O)[C@H](OC(C)=O)[C@H]1NC(C)=O 93%, CCOc1cc(NCCSCc2nc[nH]c2C)nc2ccccc12 92%, Cc1cc(C(=O)Nc2ccc(-c3nc4ccccc4[nH]3)cc2)ccc1[N+](=O)[O-] 101%, Cc1ccc(C)c2sc(N(CCCn3ccnc3)C(=O)C=Cc3cccs3)nc12 101%, COc1cc(C=Cc2ccc3ccccc3n2)cc(Br)c1OCC(=O)N(C)C 99%, O=C(Nc1ccc(N2CCCCC2)c(Cl)c1)c1ccc(Br)o1 94%, Cn1cnc(CCNC(=O)c2cccc(-c3cccc(-c4nc5ccc(C(F)(F)F)cc5[nH]4)c3)c2)c1 100%
